Assay results: PubChem BioAssay (Tox21)
“And” between values parts separate entries of the source, which are not always exact repeats. Equal entries are not always repeated. Results filed as inconclusive are left out. A call without a number means that no potency is given here. The source made the active and inactive calls. Unless noted, the call rests on the fitted dose curve.

Columns and labels:
[1] = Nuclear factor erythroid 2-related factor 2/antioxidant responsive element (Nrf2/ARE) small molecule agonists: luciferase reporter gene qHTS assay in human keratinocytes (AID 1919969); further: nearly all actives have a fitted effect of over 35% in size; further: potency means the concentration at half of the fitted maximal effect
[2] = biological target: KiSS-1 receptor (Homo sapiens) (UniProt Q969F8); test: Human kisspeptin (KISS1R) small molecule agonists, calcium flux assay in KISS1R-HEK293 cells (AID 1920064; active means well fitted activation curve with a large enough effect in the repeat runs)
Outline: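 Measures KISS1R agonism through calcium-sensitive dye fluorescence in stably transfected HEK293 cells, read for 3 min after pin-tool compound delivery; 15-point titrations in triplicate.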

[3] = G protein-coupled receptor (GPCR) small molecule agonists, calcium flux assay: HEK293 wild type cell line counter screen (AID 1920065)
Outline: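 Readout: fluorescence at 480 nm excitation/540 nm emission, sampled at 1 s intervals for 3 min. Cells had been cultured 18 h, then dye-loaded 1 h at 37 C before compound or ATP addition.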

[4] = p53 small molecule agonists, cell-based qHTS assay with human liver microsomes (AID 1963577);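 further: p53 response element beta-lactamase reporter cells with liver microsomes plus NADPH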
Outline: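 In this qHTS, p53 response-element beta-lactamase cells receive test compound together with a microsome/NADPH activating system (0.5 mg/mL final each) and are incubated 16 h at 37 C before LiveBLAzer fluorescence detection.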

[5] = p53 small molecule agonists, cell-based qHTS assay with rat liver microsomes (AID 1963578)
Outline: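 Agonist mode in p53RE-bla reporter cells, with compounds co-incubated 16 h at 37 C alongside 0.5 mg/mL rat liver microsomes and 0.5 mg/mL NADPH (final), followed by a 2 h LiveBLAzer detection step.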

[6] = p53 small molecule agonists, cell-based qHTS assay with human liver microsomes: qHTS cell viability counter screen (AID 1963579); further: nearly all actives have a fitted effect of over 45% in size; further: potency means the concentration at half of the fitted maximal effect
Outline: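 Metabolically activated exposure: compounds, human liver microsomes and NADPH (0.5 mg/mL final apiece) were added to p53RE-bla cells seeded 5 h earlier, left 16 h at 37 C, and then assessed for viability by CellTiter-Glo luminescence.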

[7] = p53 small molecule agonists, cell-based qHTS assay with rat liver microsomes: qHTS cell viability counter screen (AID 1963580); further: nearly all actives have a fitted effect of over 45% in size; further: potency means the concentration at half of the fitted maximal effect
Outline: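 p53RE-bla HCT-116 cells (4,000/well) rested 5 h at 37 C, then given Tox21 compounds in DMSO with rat liver microsomes (0.5 mg/mL final) plus NADPH (0.5 mg/mL final) for 16 h at 37 C. Viability read by CellTiter-Glo luminescence after 30 min at room temperature.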

[8] = p53 small molecule agonists, cell-based qHTS assay: qHTS cell viability counter screen (AID 1963581); further: nearly all actives have a fitted effect of over 45% in size; further: potency means the concentration at half of the fitted maximal effect
Outline: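 In the same plates used for the p53 bla reporter, HCT-116 cells given compounds for 16 h at 37 C received CellTiter-Glo; luminescence was recorded 30 min later at room temperature.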

[9] = p53 small molecule agonists, cell-based qHTS assay (AID 1963582; active means well fitted activation curve with a large enough effect in the signal ratio in the repeat runs, not every such curve was filed as active; the % refers to the signal ratio)
Outline: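 Compounds are pin-transferred in DMSO onto p53RE-bla cells and incubated 16 h at 37 C. The B/G FRET beta-lactamase substrate is then applied for 2 h at RT and fluorescence recorded.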

[10] = biological target: 5-hydroxytryptamine receptor 2A (Homo sapiens) (UniProt P28223); test: 5-hydroxytryptamine receptor 2A (HTR2A) small molecule antagonists, cell-based qHTS assay (AID 1963586); further: nearly all actives have a fitted effect of over 45% in size; further: potency means the concentration at half of the fitted maximal effect
Outline: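 Antagonist-mode intracellular calcium assay: DOI (4 nM) added after 5 min compound pre-incubation at room temperature to dye-loaded HTR2A-CHO cells. Fluorescence followed for 3 min, sampled every second.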

[11] = biological target: 5-hydroxytryptamine receptor 2A (Homo sapiens) (UniProt P28223); test: 5-hydroxytryptamine receptor 2A (HTR2A) small molecule agonists, cell-based qHTS assay (AID 1963587); further: nearly all actives have a fitted effect of over 30% in size
Outline: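 HTR2A-CHO cells, plated 18 h at 37 C/5% CO2, dye-loaded 1 h at 37 C; compounds in DMSO added by pin tool (agonist mode). Intracellular calcium flux read as kinetic fluorescence on FDSS over 2 min at 1 s intervals.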

[12] = biological target: Muscarinic acetylcholine receptor M1 (Homo sapiens) (UniProt P11229); test: Cholinergic receptor muscarinic 1 (CHRM1) small molecule antagonists, cell-based qHTS assay (AID 1963588); further: nearly all actives have a fitted effect of over 40% in size; further: potency means the concentration at half of the fitted maximal effect
Outline: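 CHRM1-CHO calcium-flux assay, antagonist mode. Cells were seeded 18 h, dye-loaded 1 h at 37 C and given compound for 5 min at RT, then acetylcholine was added at 50nM. FDSS fluorescence was read 3 min; 15 concentrations, three runs.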

[13] = cAMP Responsive Elements (CRE) small molecule antagonists, cell-based qHTS assay (AID 1963591; active means well fitted inhibition curve with a large enough effect in the signal ratio in the repeat runs, not every such curve was filed as active; the % refers to the signal ratio; further: potency means the concentration at half of the fitted maximal effect)
Outline: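 Inhibition of NKH477-driven (0.25 uM final) CRE-beta-lactamase signal in HEK293T cells, 3 h compound exposure at 37 °C, detected by FRET substrate fluorescence.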

[14] = biological target: Muscarinic acetylcholine receptor M1 (Homo sapiens) (UniProt P11229); test: Cholinergic receptor muscarinic 1 (CHRM1) small molecule agonists, cell-based qHTS assay (AID 1963589); further: nearly all actives have a fitted effect of over 35% in size
Outline: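 Each compound was tested at 15 concentrations across three independent runs on dye-loaded CHO cells stably expressing human CHRM1, reading intracellular calcium fluorescence kinetically at 1 sec intervals.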

[15] = biological target: Beta-2 adrenergic receptor (Homo sapiens) (UniProt P07550); test: Adrenergic beta2 receptor (ADRB2) small molecule antagonists, cell-based qHTS assay (AID 1963592); further: nearly all actives have a fitted effect of over 50% in size; further: potency means the concentration at half of the fitted maximal effect
Outline: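 Cells (CHO, stable ADRB2 overexpression) incubated 18-20hr at 37C; compounds added from DMSO; agonist mix (1nM isoproterenol, 100uM IBMX, 25uM Ro-20-1724) added; 0.5hr RT; d2-cAMP and anti-cAMP-cryptate added; 1hr RT; 665/615 nm read.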

[16] = biological target: D(2) dopamine receptor (Homo sapiens) (UniProt P14416); test: Dopamine D2 receptor (DRD2) small molecule agonists, cell-based qHTS assay (AID 1963594); further: nearly all actives have a fitted effect of over 35% in size
Outline: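 HEK293 cells stably expressing DRD2 were cultured 24 h at 37 C, then given Ro20-1724 (0.1 mM final) and compounds for 10 min at room temperature. NKH477 (200nM) was then added for 30 min. cAMP was read by HTRF.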

[17] = biological target: D(2) dopamine receptor (Homo sapiens) (UniProt P14416); test: Dopamine D2 receptor (DRD2) small molecule antagonists, cell-based qHTS assay (AID 1963595; active means well fitted inhibition curve with a large enough effect in the signal ratio in the repeat runs, with a control signal flat; the % refers to the signal ratio; further: potency means the concentration at half of the fitted maximal effect)
Outline: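 DRD2-HEK293; 0.1 mM Ro20-1724; cpd 10 min RT; NKH477 200 nM + quinpirole 12 nM, 30 min RT; HTRF cAMP (cAMP-d2/anti-cAMP cryptate), 665/620 nm ratio after 1 h.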

[18] = biological target: Beta-2 adrenergic receptor (Homo sapiens) (UniProt P07550); test: Adrenergic beta2 receptor (ADRB2) small molecule agonists, cell-based qHTS assay (AID 1963593);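 further: CHO cells stably overexpressing human ADRB2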
Outline: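 CHO cells stably over-expressing ADRB2 were plated overnight at 37C, then dosed with compounds plus a stimulation mix containing 100uM IBMX and 25uM Ro-20-1724 for 0.5hr at room temperature. cAMP was measured by HTRF competition, 1hr.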

[19] = cAMP Responsive Elements (CRE) small molecule agonists, cell-based qHTS assay (AID 1963590)
Outline: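 Cell line: CRE-bla HEK 293T; medium DMEM/10% dialyzed FBS/0.1 mM NEAA/1 mM pyruvate/25 mM HEPES; 3 h compound exposure; beta-lactamase FRET readout after 2 h substrate loading at RT.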

[20] = biological target: Gonadotropin-releasing hormone receptor (Homo sapiens) (UniProt P30968); test: Human gonadotropin-releasing hormone receptor (GnRHR) small molecule agonists, calcium flux assay in GnRHR-HEK293 cells (AID 1920063); further: nearly all actives have a fitted effect of over 35% in size
Outline: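 Fluorescence kinetics (480 nm excitation, 540 nm emission; 3 min, 1 s steps) report calcium mobilisation in human GnRHR-HEK293 cells in agonist mode. Dye incubation: 1 h, 37 C.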

5-hydroxytryptamine receptor 2A (Homo sapiens), sequence (P28223 whole entry, looked up): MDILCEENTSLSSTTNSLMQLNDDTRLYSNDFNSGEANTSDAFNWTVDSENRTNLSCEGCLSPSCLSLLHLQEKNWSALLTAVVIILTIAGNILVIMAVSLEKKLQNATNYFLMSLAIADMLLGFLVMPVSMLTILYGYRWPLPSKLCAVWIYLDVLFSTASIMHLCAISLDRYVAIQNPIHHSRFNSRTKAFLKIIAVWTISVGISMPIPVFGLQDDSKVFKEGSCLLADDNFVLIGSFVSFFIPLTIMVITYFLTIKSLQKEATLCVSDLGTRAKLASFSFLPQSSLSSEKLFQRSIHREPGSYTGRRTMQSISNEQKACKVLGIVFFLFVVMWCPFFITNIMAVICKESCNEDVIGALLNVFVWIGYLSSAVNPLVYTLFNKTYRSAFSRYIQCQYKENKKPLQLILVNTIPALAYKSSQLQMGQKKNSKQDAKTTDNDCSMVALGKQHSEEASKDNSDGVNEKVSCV
Muscarinic acetylcholine receptor M1 (Homo sapiens), sequence (P11229 whole entry, looked up): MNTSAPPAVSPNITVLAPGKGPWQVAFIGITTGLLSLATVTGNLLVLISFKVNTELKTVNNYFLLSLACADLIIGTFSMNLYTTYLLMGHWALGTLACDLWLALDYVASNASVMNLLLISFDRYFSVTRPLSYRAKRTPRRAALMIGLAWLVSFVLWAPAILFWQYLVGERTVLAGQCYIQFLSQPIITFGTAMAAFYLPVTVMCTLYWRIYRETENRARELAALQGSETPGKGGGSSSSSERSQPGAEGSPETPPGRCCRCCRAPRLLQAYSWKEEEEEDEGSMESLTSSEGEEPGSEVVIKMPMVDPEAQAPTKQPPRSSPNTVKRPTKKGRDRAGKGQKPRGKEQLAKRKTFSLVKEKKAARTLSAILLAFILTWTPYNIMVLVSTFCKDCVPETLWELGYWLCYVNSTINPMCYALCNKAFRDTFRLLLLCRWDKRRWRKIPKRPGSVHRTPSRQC
D(2) dopamine receptor (Homo sapiens), sequence (P14416 whole entry, looked up): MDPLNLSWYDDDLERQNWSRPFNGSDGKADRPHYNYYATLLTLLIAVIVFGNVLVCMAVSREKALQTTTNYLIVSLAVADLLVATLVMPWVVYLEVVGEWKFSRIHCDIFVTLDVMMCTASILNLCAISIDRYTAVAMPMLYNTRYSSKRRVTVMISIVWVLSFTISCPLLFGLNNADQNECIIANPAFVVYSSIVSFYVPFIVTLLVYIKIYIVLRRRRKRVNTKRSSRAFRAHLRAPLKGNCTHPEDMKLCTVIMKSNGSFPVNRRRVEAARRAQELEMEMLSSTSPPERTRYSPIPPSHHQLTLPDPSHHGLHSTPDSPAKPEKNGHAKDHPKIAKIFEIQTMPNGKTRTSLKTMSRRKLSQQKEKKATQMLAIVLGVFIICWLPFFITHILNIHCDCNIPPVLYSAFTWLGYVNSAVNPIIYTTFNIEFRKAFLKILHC
KiSS-1 receptor (Homo sapiens), sequence (Q969F8 whole entry, looked up): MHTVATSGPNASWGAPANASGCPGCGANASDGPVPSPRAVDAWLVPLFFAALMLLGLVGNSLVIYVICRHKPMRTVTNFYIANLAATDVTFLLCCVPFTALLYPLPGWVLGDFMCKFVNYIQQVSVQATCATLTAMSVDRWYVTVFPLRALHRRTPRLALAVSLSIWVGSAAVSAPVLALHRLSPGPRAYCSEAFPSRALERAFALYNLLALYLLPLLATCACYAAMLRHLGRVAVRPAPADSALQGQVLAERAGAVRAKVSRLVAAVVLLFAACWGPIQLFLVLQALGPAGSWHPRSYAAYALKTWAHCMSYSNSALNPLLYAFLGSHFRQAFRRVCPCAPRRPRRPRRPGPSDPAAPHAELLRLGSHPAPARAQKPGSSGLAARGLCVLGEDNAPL
Beta-2 adrenergic receptor (Homo sapiens), sequence (P07550 whole entry, looked up): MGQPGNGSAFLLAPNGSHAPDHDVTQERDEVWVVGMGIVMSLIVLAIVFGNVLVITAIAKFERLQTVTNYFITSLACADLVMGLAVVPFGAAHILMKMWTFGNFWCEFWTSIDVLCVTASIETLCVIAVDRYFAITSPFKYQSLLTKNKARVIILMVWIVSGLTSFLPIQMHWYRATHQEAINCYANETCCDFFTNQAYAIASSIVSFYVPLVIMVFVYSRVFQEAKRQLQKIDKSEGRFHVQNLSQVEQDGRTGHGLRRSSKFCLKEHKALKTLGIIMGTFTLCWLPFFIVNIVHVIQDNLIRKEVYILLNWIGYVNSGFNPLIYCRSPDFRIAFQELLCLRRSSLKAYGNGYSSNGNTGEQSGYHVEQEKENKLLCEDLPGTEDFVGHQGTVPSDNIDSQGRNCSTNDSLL
Gonadotropin-releasing hormone receptor (Homo sapiens), sequence (P30968 whole entry, looked up): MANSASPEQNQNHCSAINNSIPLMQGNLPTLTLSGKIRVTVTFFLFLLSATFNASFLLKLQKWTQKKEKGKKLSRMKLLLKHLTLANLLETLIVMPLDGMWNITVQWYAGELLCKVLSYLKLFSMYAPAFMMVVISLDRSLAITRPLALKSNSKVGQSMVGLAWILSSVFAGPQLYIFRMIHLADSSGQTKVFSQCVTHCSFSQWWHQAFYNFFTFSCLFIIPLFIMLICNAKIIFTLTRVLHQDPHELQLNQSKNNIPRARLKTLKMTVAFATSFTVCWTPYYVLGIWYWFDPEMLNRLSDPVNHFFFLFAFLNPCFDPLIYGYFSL

SMILES	Potency [1]	Potency [2]	Potency [3]	Potency [4]	Potency [5]	Potency [6]	Potency [7]	Potency [8]	Potency [9]	Potency [10]	Potency [11]	Potency [12]	Potency [13]	Potency [14]	Potency [15]	Potency [16]	Potency [17]	Potency [18]	Potency [19]	Potency [20]
Cc1c(C(=O)O)c(O)cc2c1C(=O)c1c(O)c([C@@H]3O[C@H](CO)[C@@H](O)[C@H](O)[C@H]3O)c(O)c(O)c1C2=O	inactive	inactive	inactive	inactive	inactive	inactive	inactive	inactive	inactive	inactive	inactive	inactive	inactive	–	–	–	–	–	–	–
O=c1cc(-c2ccc(O)cc2)oc2cc(O)cc(O)c12	8.75 µM (active) and 9.69 µM (active)	inactive	inactive	inactive	–	inactive	inactive	inactive	–	inactive	inactive	inactive	–	inactive	inactive	inactive	–	–	–	–
CN[C@H]1CC[C@@H](c2ccc(Cl)c(Cl)c2)c2ccccc21	inactive	inactive	inactive	inactive	inactive	inactive	inactive	inactive	inactive	–	–	–	inactive	–	inactive	inactive	15 µM (active)	–	–	–
CN(C)c1ccc(N=Nc2ccccc2C(=O)O)cc1	61.1 µM (active)	inactive	inactive	inactive	inactive	–	inactive	–	–	inactive	inactive	inactive	–	inactive	inactive	inactive	inactive	–	–	–
CCCCC(CC)CN=C(N)NC(N)=NCCCCCCN=C(N)NC(N)=NCC(CC)CCCC (centres undefined)	inactive	inactive	inactive	inactive	inactive	22.3 µM (active)	17.8 µM (active)	19.9 µM (active)	–	18.3 µM (active)	–	0.918 µM (active)	29.8 µM (active)	inactive	29.8 µM (active)	–	13.3 µM (active)	–	–	–
O=C(c1ccc(F)cc1)C1CCN(CCn2c(=S)[nH]c3ccccc3c2=O)CC1	23.7 µM (active)	inactive	inactive	inactive	inactive	inactive	inactive	inactive	inactive	–	–	–	–	inactive	29.8 µM (active)	inactive	–	–	–	–
CC(C)C(OC(=O)c1ccccc1)C(C)(C)COC(=O)c1ccccc1 (centres undefined)	30.6 µM (active)	inactive	inactive	inactive	inactive	inactive	inactive	inactive	–	–	inactive	inactive	inactive	inactive	inactive	inactive	inactive	inactive	–	–
CC/C=C\CCOC(C)OCC (centres undefined)	inactive	inactive	inactive	–	inactive	inactive	inactive	inactive	inactive	inactive	inactive	inactive	inactive	inactive	inactive	inactive	inactive	–	inactive	–
OCCN1CCN(CCCN2c3ccccc3Sc3ccc(Cl)cc32)CC1	inactive	inactive	inactive	–	inactive	inactive	inactive	inactive	–	–	–	–	–	–	–	inactive	0.0266 µM (active)	–	–	–
CCCCCCCCCCCCCOS(=O)(=O)O	inactive	inactive	inactive	inactive	inactive	–	inactive	inactive	inactive	42.1 µM (active)	–	inactive	inactive	inactive	inactive	inactive	inactive	–	–	–
O=C1c2ccccc2C(=O)c2c(O)c(O)cc(O)c21	inactive	inactive	inactive	–	inactive	inactive	inactive	inactive	–	inactive	inactive	inactive	–	inactive	inactive	inactive	inactive	inactive	–	–
CN(C)CCCN1c2ccccc2Sc2ccc(C(F)(F)F)cc21	inactive	inactive	inactive	–	inactive	inactive	inactive	inactive	–	–	–	inactive	inactive	inactive	inactive	inactive	–	–	–	–
Cc1cc(C(C#N)c2ccc(Cl)cc2)c(Cl)cc1NC(=O)c1cc(I)cc(I)c1O (centres undefined)	inactive	–	inactive	–	–	inactive	–	5.61 µM (active)	–	–	–	–	–	–	inactive	inactive	inactive	–	–	inactive
NC(N)=N/N=C/c1c(Cl)cccc1Cl	inactive	inactive	inactive	inactive	inactive	–	inactive	inactive	inactive	–	–	–	inactive	–	inactive	inactive	inactive	inactive	inactive	–
C1CCC(C(CC2CCCCN2)C2CCCCC2)CC1 (centres undefined)	inactive	inactive	inactive	inactive	inactive	inactive	inactive	–	inactive	–	–	–	29.8 µM (active)	–	–	inactive	–	–	–	–
